Assay [1] can be described thus: Quantitative High-Throughput drug screen in 47 multiple myeloma cell lines against the NCATS MIPE library collection: KMS26_JCRB cell viability assay (AID 1918975). Further: nearly all actives have a fitted effect of over 45% in size. The method in brief: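 Steps: seed 500 cells per well; pin-transfer MIPE 4.0 library; incubate 48 h at 37C, 5% CO2, humidified; add CellTiter-Glo, 5 min room temperature; read luminescence.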
Assay [2] in a line: Quantitative High-Throughput drug screen in 47 multiple myeloma cell lines against the NCATS MIPE library collection: MMM1_PLB cell viability assay (AID 1918976). Further: nearly all actives have a fitted effect of over 35% in size. The method in brief: (§1)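 Cells were exposed to library compounds for 48 hours, after which ATP was measured by CellTiter-Glo. Signal was taken as median relative luminescence units.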
Assay [3] can be described thus: Quantitative High-Throughput drug screen in 47 multiple myeloma cell lines against the NCATS MIPE library collection: OCIMY1_PLB cell viability assay (AID 1918979). Further: nearly all actives have a fitted effect of over 35% in size.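 On viability: 100% = DMSO-only wells and 0% = cell-free media-only wells.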 Summed up: as §1
Assay [4] is described as follows: Quantitative High-Throughput drug screen in 47 multiple myeloma cell lines against the NCATS MIPE library collection: MM1R_ATCC cell viability assay (AID 1918981). Further: nearly all actives have a fitted effect of over 35% in size. The method in brief:
as §1

Assay [5] can be described thus: Quantitative High-Throughput drug screen in 47 multiple myeloma cell lines against the NCATS MIPE library collection: KMS28PE_JCRB cell viability assay (AID 1918983). Further: nearly all actives have a fitted effect of over 35% in size. The method in brief:
as §1

The nature of assay [6]: Quantitative High-Throughput drug screen in 47 multiple myeloma cell lines against the NCATS MIPE library collection: KMS21BM_JCRB cell viability assay (AID 1918974). Particulars: ATP luminescence, 48 h; viability: at 45.8 µM (top of the series) unless noted. Summed up: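 Primary qHTS used for cherry-picking: cells at 500/well, library compounds for 48 h (37C, 5% CO2), luminescent ATP assay.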

Assay [7] in a line: Quantitative High-Throughput drug screen in 47 multiple myeloma cell lines against the NCATS MIPE library collection: NCIH929_DSMZ cell viability assay (AID 1918978). Further: nearly all actives have a fitted effect of over 35% in size. The method in brief:
as §1

Assay [8] can be described thus: Quantitative High-Throughput drug screen in 47 multiple myeloma cell lines against the NCATS MIPE library collection: LP1_DSMZ cell viability assay (AID 1918982). Further: nearly all actives have a fitted effect of over 35% in size. Summed up: as §1
The nature of assay [9]: Quantitative High-Throughput drug screen in 47 multiple myeloma cell lines against the NCATS MIPE library collection: MOLP8_DSMZ cell viability assay (AID 1918977). Further: nearly all actives have a fitted effect of over 45% in size. The method in brief: as §1
Assay [10] in a line: Quantitative High-Throughput drug screen in 47 multiple myeloma cell lines against the NCATS MIPE library collection: MM1S_ATCC cell viability assay (AID 1918980). Further: nearly all actives have a fitted effect of over 45% in size. The method in brief: as §1

Records with an inconclusive call do not appear. Calls of active or inactive are those of the source. The call rests on the fitted dose curve; in most records, active means well fitted curve in the direction sought with a large enough effect; inconclusive means small, poorly fitted or top-dose-only effect, or another doubt; inactive means no such curve, though single readings can be large; an effect the other way counts as inactive or inconclusive.
Potency means the concentration at half of the fitted maximal effect.

Consider `Clc1ccc(C(c2ccccc2Cl)C(Cl)Cl)cc1` (configuration not stated), for which the Potency in [1] is 18.7 µM (active); in [2], 20.9 µM (active); in assay [3], 26.4 µM (active); in assay [4], 14.8 µM (active); in assay [5], 23.5 µM (active).
Turning to `Cc1cn([C@H]2C=C[C@@H](CO)O2)c(=O)[nH]c1=O`, in assay [6], the viability (commonly the share of living cells, or the viability signal relative to a control) was 91.7% [at 92.2 µM] (active). Moreover, the Potency entry in [1], in [7], in [3], in assay [8] and in [5] was “inactive” each time.
Consider `O=C(Nc1ccc([N+](=O)[O-])cc1Cl)c1cc(Cl)ccc1O`, for which the Potency in assay [6] was 1.05 µM (active); in [1], 1.87 µM (active); in [2], 0.743 µM (active); in assay [9] it was 1.66 µM (active); in [7], 1.05 µM (active); in assay [3] it was 2.96 µM (active). Further, the Potency was 1.66 µM (active) in assay [4], 0.743 µM (active) in assay [8] and 2.09 µM (active) in assay [5].
With `NCCCCCC(=O)O`, the Potency entry in assay [1], in assay [9], in assay [7], in [3], in assay [4] and in assay [8] was “inactive” in each case. Besides, the Potency result in assay [5] was “inactive”. Further, the Potency in assay [2] was 0.296 µM (active).
Regarding `CN1C2CCC1CC(OC(=O)C(CO)c1ccccc1)C2` (configuration not stated), the Potency result in assay [1], in [2], in assay [7], in [3], in assay [4] and in assay [8] was “inactive” each time. In addition, the Potency entry in [5] was “inactive”.
Turning to `NC(CO)C(=O)NNCc1ccc(O)c(O)c1O` (configuration not stated), the Potency was 33.2 µM (active) in [1]; 7.43 µM (active) in assay [2]; 26.4 µM (active) in assay [3]; 11.8 µM (active) in assay [4]; 20.9 µM (active) in [8]. In assay [7], the Potency entry is “inactive”.
On to `CC1COc2c(N3CCN(C)CC3)c(F)cc3c(=O)c(C(=O)O)cn1c23` (configuration not stated), for which the Potency is 5.26 µM (active) in assay [6] and 11.8 µM (active) in assay [2]. Further, the Potency entry in assay [1], in assay [7], in assay [3], in assay [4], in assay [8] and in assay [5] was “inactive” each time.
As for `Cn1cnc2c1c(=O)[nH]c(=O)n2C`, the Potency is 9.35 µM (active) in assay [6]; 20.9 µM (active) in [1]; 10.5 µM (active) in [2]; 16.6 µM (active) in [7]; 23.5 µM (active) in assay [3]; 29.6 µM (active) in assay [10]. Also, the Potency is 18.7 µM (active) in assay [4], 16.6 µM (active) in [8] and 18.7 µM (active) in [5].
Take `CCCCc1oc2ccccc2c1C(=O)c1cc(I)c(OCCN(CC)CC)c(I)c1`: the Potency in assay [1] is 20.9 µM (active); in assay [2] it was 18.7 µM (active); in [9] it was 23.5 µM (active); in assay [7], 23.5 µM (active); in assay [3], 26.4 µM (active); in [4], 18.7 µM (active).
For `CN(C)CCC=C1c2ccccc2C=Cc2ccccc21`, the Potency in [1] is 6.62 µM (active); in [2], 4.18 µM (active); in [4] it was 18.7 µM (active); in [5] it was 16.6 µM (active). Moreover, the Potency result in assay [7] and in [3] was “inactive” throughout.
`CN1CCN(CCCN2c3ccccc3Sc3ccc(Cl)cc32)CC1`: the Potency is 6.62 µM (active) in [6]; 26.4 µM (active) in [1]; 26.4 µM (active) in assay [2]; 29.6 µM (active) in assay [7]; 26.4 µM (active) in [4]. In addition, in assay [3], the Potency result is “inactive”.
As for `OCCN1CCN(CCCN2c3ccccc3Sc3ccc(C(F)(F)F)cc32)CC1`, the Potency in assay [6] is 14.8 µM (active); in assay [1], 20.9 µM (active); in assay [7], 20.9 µM (active); in [8], 18.7 µM (active); in [5] it was 18.7 µM (active).
For `CC[C@@]1(O)C(=O)OCc2c1cc1n(c2=O)Cc2cc3c(CN(C)C)c(O)ccc3nc2-1`, the Potency in [1] was 20.9 µM (active); in assay [2] it was 18.7 µM (active); in [9], 1.32 µM (active); in assay [7], 0.743 µM (active); in assay [3], 13.2 µM (active); in [4], 0.166 µM (active). Also, the Potency in assay [8] is 13.2 µM (active); in [5], 0.935 µM (active).
As to `CS(=O)(=O)CCNCc1ccc(-c2ccc3ncnc(Nc4ccc(OCc5cccc(F)c5)c(Cl)c4)c3c2)o1`, the Potency is 11.8 µM (active) in assay [6]; 16.6 µM (active) in assay [1]; 18.7 µM (active) in [2]; 0.264 µM (active) in [7]; 0.166 µM (active) in assay [10]; 18.7 µM (active) in assay [4]. Further, the Potency in assay [8] is 18.7 µM (active); in assay [5] it was 26.4 µM (active).
For the molecule `C[C@](N)(Cc1ccc(O)c(O)c1)C(=O)O`, the Potency in assay [6] is 20.9 µM (active); in assay [2] it was 5.26 µM (active); in assay [3], 16.6 µM (active); in [4] it was 20.9 µM (active).
Consider `Nc1nc2c(ncn2COC(CO)CO)c(=O)[nH]1`, for which the Potency in assay [1] is 20.9 µM (active); in assay [2] it was 23.5 µM (active); in assay [7] it was 9.35 µM (active); in assay [3] it was 18.7 µM (active); in assay [4] it was 20.9 µM (active); in assay [8], 23.5 µM (active). Moreover, in assay [5], the Potency is 20.9 µM (active).
Consider `CN(C)CCCN1c2ccccc2CCc2ccc(Cl)cc21`, for which the Potency is 1.66 µM (active) in assay [1]; 20.9 µM (active) in assay [2]; 0.469 µM (active) in assay [7]; 1.48 µM (active) in assay [4]; 14.8 µM (active) in assay [5].
As for `CC#C[C@]1(O)CC[C@H]2[C@@H]3CCC4=CC(=O)CCC4=C3[C@@H](c3ccc(N(C)C)cc3)C[C@@]21C`, the Potency in assay [1] is 4.18 µM (active); in assay [2], 4.18 µM (active); in [7], 0.418 µM (active); in assay [3], 3.72 µM (active); in [10], 0.187 µM (active); in assay [4] it was 0.743 µM (active). For the same molecule, the Potency in [8] was 2.64 µM (active); in assay [5], 1.32 µM (active).
As for `CNCCCC12CCC(c3ccccc31)c1ccccc12`, the Potency is 11.8 µM (active) in assay [6]; 20.9 µM (active) in assay [1]; 20.9 µM (active) in [2]; 20.9 µM (active) in [3]; 16.6 µM (active) in assay [10]; 29.6 µM (active) in assay [4]. Also, the Potency in assay [8] was 20.9 µM (active); in assay [5], 23.5 µM (active).
With `Cc1ccc(C(=O)Nc2ccc(S(=O)(=O)O)c3cc(S(=O)(=O)O)cc(S(=O)(=O)O)c23)cc1NC(=O)c1cccc(NC(=O)Nc2cccc(C(=O)Nc3cc(C(=O)Nc4ccc(S(=O)(=O)O)c5cc(S(=O)(=O)O)cc(S(=O)(=O)O)c45)ccc3C)c2)c1`, the Potency result in [6], in assay [7], in assay [3], in [4] and in [8] was “inactive” throughout. Also, in assay [2], the Potency is 0.0372 µM (active).
On to `NC(=O)NO`, for which the Potency in assay [1] was 1.18 µM (active); in assay [2] it was 2.09 µM (active); in [7], 0.743 µM (active); in [3], 0.662 µM (active); in assay [10] it was 0.935 µM (active); in [4], 1.18 µM (active). The Potency in assay [8] was 2.64 µM (active); in assay [5] it was 2.35 µM (active).
Take `CCc1cccc2c3c([nH]c12)C(CC)(CC(=O)O)OCC3` (configuration not stated): the Potency result in assay [1], in [7], in assay [3], in assay [8] and in assay [5] was “inactive” each time. Further, the Potency in assay [2] is 4.18 µM (active).
Regarding `CN1CCC(=C2c3ccccc3CC(=O)c3sccc32)CC1`, the Potency entry in assay [6], in assay [9], in [3], in assay [8] and in [5] was “inactive” throughout. Besides, the Potency in assay [7] was 4.18 µM (active).
For `CC(C)NCC(O)c1ccc(O)c(O)c1` (configuration not stated), the Potency was 0.372 µM (active) in [6], 7.43 µM (active) in assay [2] and 4.18 µM (active) in [4].
Consider `CCC1(C)CC(=O)NC1=O` (configuration not stated), for which the Potency entry in [1], in assay [2], in assay [7], in assay [3], in assay [10] and in assay [4] was “inactive” each time. In addition, the Potency result in assay [5] was “inactive”.
`CN1CCN2c3ccccc3Cc3ccccc3C2C1` (configuration not stated): the Potency in [1] is 26.4 µM (active); in assay [2], 20.9 µM (active); in assay [3], 16.6 µM (active).
Take `CN(C)C(=O)C(CCN1CCC(O)(c2ccc(Cl)cc2)CC1)(c1ccccc1)c1ccccc1`: the Potency in [1] is 16.6 µM (active); in [2], 16.6 µM (active); in assay [7] it was 23.5 µM (active); in [4], 20.9 µM (active); in assay [5], 14.8 µM (active).
Consider `CS(=O)(=O)Nc1ccc([N+](=O)[O-])cc1Oc1ccccc1`, for which the Potency in assay [1] was 18.7 µM (active); in [2] it was 11.8 µM (active); in assay [4] it was 20.9 µM (active); in [5] it was 0.187 µM (active). Besides, the Potency entry in assay [7] and in assay [3] was “inactive” each time.
Regarding `O=C(c1ccc(OCCN2CCCCC2)cc1)c1c(-c2ccc(O)cc2)sc2cc(O)ccc12`, the Potency was 13.2 µM (active) in [6], 20.9 µM (active) in assay [1] and 23.5 µM (active) in assay [7]. Moreover, the Potency entry in assay [3] was “inactive”.
As for `NCCc1cnc[nH]1`, the Potency result in assay [1], in [7], in assay [3] and in assay [5] was “inactive” each time. In addition, the values for the Potency in assay [2] and in [4] were 0.0132 µM (active) and 1.87 µM (active), respectively.
As to `CC1(C)O[C@H]2CC(=O)OC[C@]23[C@H]2CC[C@@]4(C)[C@H](c5ccoc5)OC(=O)[C@H]5O[C@]54[C@]2(C)C(=O)C[C@@H]13`, the Potency result in assay [6], in assay [1], in assay [7], in assay [3], in [10] and in assay [4] was “inactive” throughout. Moreover, the Potency entry in assay [8] and in assay [5] was “inactive” throughout.

The values are drawn from PubChem BioAssay (NCATS).
